Source: PubChem BioAssay (NCATS)
Results filed as inconclusive are left out. Values without a mark were called inactive. Calls come from the whole dose curve; tested in HEK293 reporter line.

Assay: qHTS for Inhibitors of the Functional Ribonucleoprotein Complex (vRNP) of Lassa (LASV) Arenavirus: LASV Primary Screen - GLuc reporter signal (AID 1347082); note: nearly all actives have a fitted effect of over 60% in size
Conditions: LASV minigenome vRNP, Gaussia luciferase reporter; series mostly up to 57.5 µM; activity change, negative = inhibition: at the top concentration
% is set by controls: 0 for no effect and ±100 for the full control effect.

Compound | activity change, negative = inhibition
COC(/C=C(\C)CCC=C(C)C)OC | 4.5% [at 115 µM]
O=C(C=CC=Cc1ccc2c(c1)OCO2)N1CCCCC1 | 9.86%
CC/C=C\C[C@H](O)/C=C/C=C\C/C=C\C/C=C\CCCC(=O)O | -0.193% [at 0.757 µM]
CN=CNc1ccc(C)cc1C | -5.5% [at 115 µM]
CC1C2CC(CC2C2CCCC(O)C2)C1(C)C (stereo not given) | -6.86%
C=CCCCCCCCCCCCC(O)CC(O)COC(C)=O (stereo not given) | 2%
O=C(CCCO)CCCCCCCCC[C@H]1N[C@H](CO)[C@@H](O)[C@@H]1O | -1.05%
SC1CCCC1 | -1.6% [at 115 µM]
CN1CCC[C@H]1CCO[C@](C)(c1ccccc1)c1ccc(Cl)cc1 | 0.101%
CCNC(=O)CCCC=CC[C@@H]1[C@H](C=CC(O)CCc2ccccc2)[C@@H](O)C[C@@H]1O (stereo not given in full) | -2.45%
C[C@@H]1C[C@@H]2OC(=O)[C@]3(C)[C@H]2[C@@H](OC3(C)O)[C@]2(C)C(=O)C=C[C@H]12 (stereo not given in full) | 6.38%
CC1(C)C=C2[C@H]3CC[C@@H]4[C@@]5(C)CCC(=O)C(C)(C)[C@@H]5CC[C@@]4(C)[C@]3(C)CC[C@@]2(C(=O)O)CC1 | 5.88%
C=C1C(=O)OC2C=C(C)CCC=C(C)CCC12 (stereo not given) | -22.9%
CC(C)(O[C@@H]1O[C@H](CO)[C@@H](O)[C@H](O)[C@H]1O)[C@H]1Cc2cc3ccc(=O)oc3cc2O1 | 15.1%
COc1cc2c(cc1OC)C(C(=O)c1ccc(OC)c(OC)c1O)=NCC2 | 21.4%
O=C(O)CCC/C=C\C/C=C\C=C\[C@@H](O)C/C=C\CCCCCO | 7.21% [at 0.757 µM]
CCC(C)(O)C(=O)N[C@H]1CCCN1C(=O)/C=C/c1ccccc1 (stereo not given in full) | 6.81%
COc1cc(C(=O)O)cc(OC)c1OC | -4.15%
N#CC(=C(N)Sc1ccc(N)cc1)c1ccccc1C(F)(F)F | -4.51%
NC1=NCCCC1 | -1.01%

Compound | activity change, negative = inhibition
COc1c(C(O)CC(C)C)ccc2c1C(=O)OCc1cc(C)cc(O)c1O2 (stereo not given) | -18.4%
COc1cc2cc(Oc3ccc4ccc(=O)oc4c3)c(=O)oc2cc1OC1OC(COC(=O)CC(C)(O)CC(=O)O)C(O)C(O)C1O (stereo not given) | 0.166%
COc1cc2c(cc1O)[C@@H]1Cc3cc(OC)c(OC)cc3C(C2)N1C | -15.1%
CC[C@H](C)C(=O)N[C@H]1CCCN1C(=O)/C=C/c1ccccc1 | -7.56%
O=C(/C=C/c1ccccc1)OCCc1ccccc1 | 0.471% [at 115 µM]
C=C(C)[C@@H]1CC[C@]2(C(=O)O)CC[C@]3(C)C(CCC4[C@@]5(C)CC[C@H](O)C(C)(C)C5CC[C@]43C)C12 (stereo not given in full) | 6.41%
CON(C)C(=O)N1N=C(c2cc(F)ccc2F)S[C@]1(CCCN)c1ccccc1 | -63.6%
C=C[C@@]1(C)CCC(/C(C)=C/C=C/C(C)(C)O)C[C@@H]1C(=C)C (stereo not given in full) | -2.36%
OCCNC1CCCc2c1[nH]c1ccc(-c3ccccc3)cc21 (stereo not given) | -12.7%
CC[C@@H](O)C[C@H]1CCC[C@@]2(C[C@@H]3OC(=O)/C=C/[C@@](C)(O)[C@@H](O)[C@H](C)[C@@H](O)[C@H](OC4CCC(N(C)C)C(C)O4)[C@@H](O)[C@](C)(O)CCCCC/C=C/[C@@H]4CC(C)(C)O[C@@]4(O)C[C@H](O2)[C@H]3C)O1 (stereo not given in full) | -82.9%
CC(=O)OC[C@]1(OC(C)=O)C[C@@]23CC[C@H]4[C@@](C)(CCC[C@@]4(C)C(=O)O)[C@@H]2CC[C@@H]1C3 | 4.9%
COc1cc2nc3occc3c(OC)c2cc1OC | 3.85%
O=c1[nH]c(=O)n([C@H]2C[C@@H](O)[C@@H](CO)O2)cc1I | 37.2%
CC(=O)O[C@@H]1CC2C(C)(C)C(=O)C=C[C@]2(C)C2CC[C@]3(C)C(=CC[C@H]3C3CO[C@@H](C(C)(C)O)[C@H](O)C3)[C@@]21C (stereo not given in full) | -18.9%
Cc1cc(O)cc(O[C@H]2OC(CO)[C@H](O)[C@@H](O)[C@H]2O)c1 (stereo not given in full) | 5.44%
C/C=C/C=C/CO | -20.8% [at 115 µM]
Cn1c2c(c(=O)c3ccccc31)C[C@@H](O)C(C)(C)O2 | -6.26%
COc1c2c(nc3occc13)C(CCC(C)(C)O)(OC)C(O)CC2 (stereo not given) | 2.06%
CCCCCC/C=C/C=O | -0.0088% [at 115 µM]
COc1cc(CCC(C)=O)ccc1O | -11.8% [at 115 µM]

Assay: qHTS for Inhibitors of the Functional Ribonucleoprotein Complex (vRNP) of Lassa (LASV) Arenavirus: Viability assay - alamar blue signal for LASV Primary Screen (AID 1347083); note: nearly all actives have a fitted effect of over 80% in size
Conditions: cell viability, alamar blue fluorescence (LASV minigenome counter-screen); series mostly up to 57.5 µM; activity change, negative = reduced viability: at the top concentration

Compound | activity change, negative = reduced viability
COC(/C=C(\C)CCC=C(C)C)OC | 18.6% [at 115 µM]
O=C(C=CC=Cc1ccc2c(c1)OCO2)N1CCCCC1 | -3.02%
CC/C=C\C[C@H](O)/C=C/C=C\C/C=C\C/C=C\CCCC(=O)O | 19.4% [at 0.757 µM]
CN=CNc1ccc(C)cc1C | 10.6% [at 115 µM]
CC1C2CC(CC2C2CCCC(O)C2)C1(C)C (stereo not given) | 1.15%
C=CCCCCCCCCCCCC(O)CC(O)COC(C)=O (stereo not given) | 18%
O=C(CCCO)CCCCCCCCC[C@H]1N[C@H](CO)[C@@H](O)[C@@H]1O | 10.7%
SC1CCCC1 | 17.3% [at 115 µM]
CN1CCC[C@H]1CCO[C@](C)(c1ccccc1)c1ccc(Cl)cc1 | -11.5%
CCNC(=O)CCCC=CC[C@@H]1[C@H](C=CC(O)CCc2ccccc2)[C@@H](O)C[C@@H]1O (stereo not given in full) | -1.29%
C[C@@H]1C[C@@H]2OC(=O)[C@]3(C)[C@H]2[C@@H](OC3(C)O)[C@]2(C)C(=O)C=C[C@H]12 (stereo not given in full) | -23.4%
CC1(C)C=C2[C@H]3CC[C@@H]4[C@@]5(C)CCC(=O)C(C)(C)[C@@H]5CC[C@@]4(C)[C@]3(C)CC[C@@]2(C(=O)O)CC1 | 0.0579%
C=C1C(=O)OC2C=C(C)CCC=C(C)CCC12 (stereo not given) | 7.16%
CC(C)(O[C@@H]1O[C@H](CO)[C@@H](O)[C@H](O)[C@H]1O)[C@H]1Cc2cc3ccc(=O)oc3cc2O1 | 10.6%
COc1cc2c(cc1OC)C(C(=O)c1ccc(OC)c(OC)c1O)=NCC2 | -9.32%
O=C(O)CCC/C=C\C/C=C\C=C\[C@@H](O)C/C=C\CCCCCO | 9.56% [at 0.757 µM]
CCC(C)(O)C(=O)N[C@H]1CCCN1C(=O)/C=C/c1ccccc1 (stereo not given in full) | 2.31%
COc1cc(C(=O)O)cc(OC)c1OC | 2.41%
N#CC(=C(N)Sc1ccc(N)cc1)c1ccccc1C(F)(F)F | 13.3%
NC1=NCCCC1 | 16.8%

Compound | activity change, negative = reduced viability
COc1c(C(O)CC(C)C)ccc2c1C(=O)OCc1cc(C)cc(O)c1O2 (stereo not given) | 13.6%
COc1cc2cc(Oc3ccc4ccc(=O)oc4c3)c(=O)oc2cc1OC1OC(COC(=O)CC(C)(O)CC(=O)O)C(O)C(O)C1O (stereo not given) | -2.59%
COc1cc2c(cc1O)[C@@H]1Cc3cc(OC)c(OC)cc3C(C2)N1C | -14.9%
CC[C@H](C)C(=O)N[C@H]1CCCN1C(=O)/C=C/c1ccccc1 | -1.08%
O=C(/C=C/c1ccccc1)OCCc1ccccc1 | 4.69% [at 115 µM]
C=C(C)[C@@H]1CC[C@]2(C(=O)O)CC[C@]3(C)C(CCC4[C@@]5(C)CC[C@H](O)C(C)(C)C5CC[C@]43C)C12 (stereo not given in full) | 2.98%
CON(C)C(=O)N1N=C(c2cc(F)ccc2F)S[C@]1(CCCN)c1ccccc1 | -87.9%
C=C[C@@]1(C)CCC(/C(C)=C/C=C/C(C)(C)O)C[C@@H]1C(=C)C (stereo not given in full) | -1.71%
OCCNC1CCCc2c1[nH]c1ccc(-c3ccccc3)cc21 (stereo not given) | -3.09%
CC[C@@H](O)C[C@H]1CCC[C@@]2(C[C@@H]3OC(=O)/C=C/[C@@](C)(O)[C@@H](O)[C@H](C)[C@@H](O)[C@H](OC4CCC(N(C)C)C(C)O4)[C@@H](O)[C@](C)(O)CCCCC/C=C/[C@@H]4CC(C)(C)O[C@@]4(O)C[C@H](O2)[C@H]3C)O1 (stereo not given in full) | -107%
CC(=O)OC[C@]1(OC(C)=O)C[C@@]23CC[C@H]4[C@@](C)(CCC[C@@]4(C)C(=O)O)[C@@H]2CC[C@@H]1C3 | 18.1%
COc1cc2nc3occc3c(OC)c2cc1OC | -28.1%
O=c1[nH]c(=O)n([C@H]2C[C@@H](O)[C@@H](CO)O2)cc1I | -28.7%
CC(=O)O[C@@H]1CC2C(C)(C)C(=O)C=C[C@]2(C)C2CC[C@]3(C)C(=CC[C@H]3C3CO[C@@H](C(C)(C)O)[C@H](O)C3)[C@@]21C (stereo not given in full) | 0.318%
Cc1cc(O)cc(O[C@H]2OC(CO)[C@H](O)[C@@H](O)[C@H]2O)c1 (stereo not given in full) | 9.46%
C/C=C/C=C/CO | 2.85% [at 115 µM]
Cn1c2c(c(=O)c3ccccc31)C[C@@H](O)C(C)(C)O2 | 0.887%
COc1c2c(nc3occc13)C(CCC(C)(C)O)(OC)C(O)CC2 (stereo not given) | 2.73%
CCCCCC/C=C/C=O | 13% [at 115 µM]
COc1cc(CCC(C)=O)ccc1O | 14.3% [at 115 µM]
